Data as given in the supplement of paper PMC8726507.
Values without a mark were called inactive.

The molecules below were run on Plasmodium falciparum NF54-HGL (transmission to Anopheles stephensi) (assay: percentage of barcode signal found in uninfected mosquitoes (transmission-blocking activity); higher = stronger blocking of transmission to mosquito, active = 80 or more). Settings: 20 µM; gametocyte preincubation time 24 h; readout time post-feed 8 days.
Experimental: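 The mixture was fed to Anopheles stephensi in 96-well plates as blood meals tagged with DNA-barcoded Asaia bacteria. Eight days later, mosquitoes were classed infected or uninfected by luminescence (mean + 5 SD of unfed controls). Barcodes were quantified by Luminex MagPlex-TAG in the pooled uninfected and infected Asaia cultures, background-corrected, and the score is % of barcode signal in uninfected mosquitoes = 100*Iu/(Iu+Ii).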

SMILES	percentage of barcode signal found in uninfected mosquitoes
O=C(N[C@H](Cc1ccccc1)C(=O)Nc1ccccc1N1CCOCC1)c1cccs1	13.5%
COc1ccc(Oc2ccc([C@@H](C)N(C)c3ncc4c(N)nc(N)nc4n3)cc2)cc1	72.1%
COc1ccc(CCN2CCC(NCc3cccc(N(C)C)c3)CC2)cc1	94.9% (active)
Cc1ccc(-c2nc(CN(Cc3ccccn3)C(C)C)cs2)o1	81.4% (active)
CCC(C)NC(=O)c1ccc(NC(=O)C2(c3ccccc3)CCCC2)cc1 (stereo not given)	47.5%
CC(C)(C)n1nc(Cc2cccc3ccccc23)c2c(N)ncnc21	0.0299%
CCC(NC(=O)c1ccccc1NC(=O)c1ccc(C)cc1)C(=O)OC (stereo not given)	95.2% (active)
COc1ccc(-c2cncc3ccc(C(=O)NCCCn4ccnc4)nc23)cc1	62.9%
COc1cc(OC)cc(C(=O)NCC2Cc3cc(Cl)cc(-c4ccncc4)c3O2)c1 (stereo not given)	1.01%
O=[N+]([O-])c1cn2c(n1)OC[C@@H](OCc1ccc(OC(F)(F)F)cc1)C2	17%
CN1CCN(c2nccc3[nH]c(-c4cccc(F)c4)cc23)CC1	-0.815%
O=C(C1CCN(c2cc(-n3cccc3)ncn2)CC1)N1CCc2ccccc2C1	26.4%
Nc1ncnc2c1c(-c1cnc3ccccc3c1)nn2CC1CCNCC1	-2.55%
CC(C)(CN)c1nc(-c2ccc(Cl)c(O)c2)c(-c2ccnc(N)n2)[nH]1	80.9% (active)
CC(C)C(Oc1cccc2ccccc12)C(=O)O (stereo not given)	20%
